Screens as filed in PubChem.
HT1080 IDH1KD tx: toxicity to HT-1080 IDH1 knockdown cells (counter line); Potency, µM (highest dose often 46.1 µM), usual class: cytotoxic; 360,000 compounds, 2% hits; AID 686971; HT-1080 IDH1 knockdown viability, ATP luminescence, 48 h
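% activity derives from luminescence (CellTiter-Glo), normalised to DMSO and no-cell wells. HT-1080-IDH1KD cells, 750/well, had 48 h compound exposure at 37 °C.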
HT1080-NT tox: kills 2HG-producing HT-1080-NT fibrosarcoma cells; HT-1080-NT fibrosarcoma viability, CellTiter-Glo ATP luminescence, 48 h; Potency, µM (highest dose often 46.1 µM), most hits filed as cytotoxic; 360,000 compounds, 1.6% hits;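 note: NT is the 2HG producing partner of a matched IDH1 knockdown line; nearly all actives have a fitted effect of over 55% in size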
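Compounds were tested in concentration-response format on HT-1080-NT cells for 48 hours at 37 degrees C. Cell viability came from CellTiter-Glo luminescence; curves were classified by r2, response magnitude and activity.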
IL1B secr inh: blocks inflammasome-driven IL-1 beta release | THP-1 LPS/ATP IL-1B secretion, AlphaLISA, 16 h; active compounds read low | activity change, % at 57.5 µM | 360,000 compounds, 4.7% hits | AID 743279; in the data active = activity change below about -50%; inconclusive = mostly about -30% to -49%
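THP-1 cells pretreated 1 hr with compounds (up to 57.5 uM final), then stimulated with LPS (250 ng/mL final) plus ATP (1.25 mM final); secreted IL-1B measured by AlphaLISA after 16 hr, decreased signal indicating inhibition.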
TDP1 cell noCPT: qHTS for Inhibitors of human tyrosyl-DNA phosphodiesterase 1 (TDP1): qHTS in cells in absence of CPT; 420,000 compounds, 15% hits; DT40 Tdp1-/- hTDP1 cells, no CPT, ATP luminescence, 48 h; Potency, µM (highest dose often 46.2 µM), most hits filed as inhibitors; AID 686978, 2013; note: nearly all actives have a fitted effect of over 55% in size
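Camptothecin absent (DMSO only). Human TDP1-complemented DT40 knockout cells, 400 cells/well, 37 °C for minimum 48 hr; ATP measured via CellTiter-Glo, 30 min dark incubation, luminescence.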
DT40 TDP1 CPT: growth inhibition of DT40 Tdp1-/-;hTDP1 cells with camptothecin (screen for TDP1 inhibitors) | chicken DT40 Tdp1-/-;hTDP1 cells + 20 nM CPT, ATP luminescence, 48 h | Potency, µM (top dose mostly 46.2 µM), actives largely listed as inhibitors | 420,000 compounds, 12% hits | AID 686979; note: nearly all actives have a fitted effect of over 55% in size
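Cell growth measured by CellTiter-Glo luminescence after a minimum 48 h, 37 C compound exposure with 20 nM CPT in Tdp1-knockout DT40 cells stably expressing hTDP1, seeded 400/well; qHTS titration format.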
Hits are given with their value; ! = repeats disagree; [ ] = another dose, or the depositor's remark. Only some compounds are listed: those with a hit (about 19% of all), similar ones and a draw of the others. Unless noted, calls come from the whole dose curve; as a rule, active = well fitted curve in the direction sought with a large enough effect; inconclusive = small, poorly fitted or top-dose-only effect, or another doubt; inactive = no such curve, though single readings can be large; an effect the other way counts as inactive or inconclusive.

`CC(C)n1c(=O)c2ccccc2n1Cc1cn(-c2ccc(Cl)cc2)nn1` gave HT1080 IDH1KD tx inactive, HT1080-NT tox inactive, IL1B secr inh inactive, TDP1 cell noCPT inconclusive and DT40 TDP1 CPT inconclusive.
Screening CN1CC(c2ccccc2)C2(SC(=S)N(Cc3ccco3)C2=O)C12C(=O)Nc1ccccc12 (stereo unspecified) returned HT1080 IDH1KD tx inconclusive, HT1080-NT tox inconclusive, IL1B secr inh -69, TDP1 cell noCPT 11µM and DT40 TDP1 CPT inactive.
`CSc1nc(N)nc(SC2C=CCCC2)c1C#N` (stereo unspecified) gave HT1080 IDH1KD tx inactive, HT1080-NT tox inactive, IL1B secr inh inactive, TDP1 cell noCPT inactive and DT40 TDP1 CPT inactive.
Cc1cc(C)cc(S(=O)(=O)c2cnc3ccccc3n2)c1 was read as HT1080 IDH1KD tx inconclusive, HT1080-NT tox inactive, IL1B secr inh -99.1, TDP1 cell noCPT inconclusive and DT40 TDP1 CPT inconclusive.
For Cc1ccc(S(=O)(=O)N(C)C)cc1NC(=O)COC(=O)c1sc2cc(Cl)ccc2c1Cl the results were HT1080 IDH1KD tx inactive, HT1080-NT tox inactive, IL1B secr inh inactive, TDP1 cell noCPT inactive and DT40 TDP1 CPT inconclusive.
For Nc1nc(Nc2ccccc2)sc1C(=O)c1ccccc1 the results were HT1080 IDH1KD tx inconclusive, HT1080-NT tox inconclusive, TDP1 cell noCPT inconclusive and DT40 TDP1 CPT inactive.
For COc1ccccc1OCCCSc1nc(-c2ccc(C(C)(C)C)cc2)nc2cc(=O)[nH]n12 the results were TDP1 cell noCPT inconclusive and DT40 TDP1 CPT inactive.
O=C(Cc1cccc2ccccc12)NNC(=O)Nc1cccc(Cl)c1 was read as HT1080 IDH1KD tx inconclusive, HT1080-NT tox 16.4µM, IL1B secr inh inactive, TDP1 cell noCPT inactive and DT40 TDP1 CPT inactive.
For N=c1n(Cc2ccccc2)c2ccccc2n1CC(O)COc1ccc(Cl)cc1Cl (stereo unspecified) the results were HT1080 IDH1KD tx 12µM, HT1080-NT tox 29µM, IL1B secr inh -103, TDP1 cell noCPT 7.3µM and DT40 TDP1 CPT 21µM.
`CCN(CC(=O)Nc1ccc(OC)cc1)CC(=O)Nc1cccc(S(=O)(=O)N2CCOCC2)c1` gave HT1080 IDH1KD tx inactive, HT1080-NT tox inactive, IL1B secr inh inactive, TDP1 cell noCPT inconclusive and DT40 TDP1 CPT inactive.
Screening CC(C)C1OC2(C)OC(=N)C1(C#N)C(C#N)(C#N)C2c1ccccc1 (stereo unspecified) returned HT1080 IDH1KD tx inactive, HT1080-NT tox inactive, IL1B secr inh inactive, TDP1 cell noCPT inconclusive and DT40 TDP1 CPT inconclusive.
Screening CC1CCN(S(=O)(=O)c2ccc3nc(NCc4ccc(F)cc4)ccc3c2)CC1 returned TDP1 cell noCPT 13µM and DT40 TDP1 CPT 13µM.
`COc1ccccc1NC(=O)c1ccc(S(=O)(=O)N(C)c2ccccc2OC)cc1` gave HT1080 IDH1KD tx inactive, HT1080-NT tox inactive, IL1B secr inh inactive, TDP1 cell noCPT inconclusive and DT40 TDP1 CPT inconclusive.
For O=C(CSc1nc2ccc(Cl)cc2[nH]1)NCCc1ccccc1 the results were HT1080 IDH1KD tx inactive, HT1080-NT tox inactive, IL1B secr inh inactive, TDP1 cell noCPT 21µM and DT40 TDP1 CPT inconclusive.
Screening C[C@@H]1CCCCO[C@H](CN(C)S(=O)(=O)c2ccccc2)[C@@H](C)CN([C@H](C)CO)C(=O)c2cc(NC(=O)Cc3ccccc3)ccc2O1 returned HT1080 IDH1KD tx inactive, HT1080-NT tox inactive, IL1B secr inh inactive, TDP1 cell noCPT inconclusive and DT40 TDP1 CPT 21µM.
`CCCCCOc1ccc(/C(C)=N/NC2=NCCN2)cc1` gave HT1080 IDH1KD tx inactive, HT1080-NT tox inactive, IL1B secr inh -66, TDP1 cell noCPT inconclusive and DT40 TDP1 CPT inconclusive.
Cc1cc([N+](=O)[O-])ccc1NC(=O)c1cncc(Br)c1 was read as HT1080 IDH1KD tx inactive, HT1080-NT tox inactive, IL1B secr inh -67, TDP1 cell noCPT inactive and DT40 TDP1 CPT inactive.
`Cc1ccc(NC(=O)C2(C)Cc3ccccc3C(=O)O2)c(C)c1` (stereo unspecified) gave TDP1 cell noCPT inconclusive and DT40 TDP1 CPT inactive.
For O=C(Nc1ccc(F)cc1F)N1CCc2c(sc3c2CCCC3)C1c1ccc(F)cc1 (stereo unspecified) the results were TDP1 cell noCPT 18µM and DT40 TDP1 CPT inconclusive.
For COc1ccc(-c2nn3c(-c4cc(-c5ccccc5)n[nH]4)nnc3s2)cc1 the results were TDP1 cell noCPT 2.8µM and DT40 TDP1 CPT 3.5µM.
For CN(Cc1cn(C)nc1-c1cccc(Cl)c1)Cc1nccn1C the results were HT1080 IDH1KD tx inactive, HT1080-NT tox inactive, IL1B secr inh inactive, TDP1 cell noCPT inconclusive and DT40 TDP1 CPT inconclusive.
Cc1ccc(N2C(=O)CS/C2=N\C(=S)Nc2ccccc2)cc1 was read as HT1080 IDH1KD tx inactive, HT1080-NT tox inactive, IL1B secr inh inactive, TDP1 cell noCPT 5.8µM and DT40 TDP1 CPT inconclusive.
Screening C/C(=N/NC(=O)CNC(=O)C(c1ccccc1)c1ccccc1)c1ccco1 returned HT1080 IDH1KD tx inactive, HT1080-NT tox inactive, IL1B secr inh inactive, TDP1 cell noCPT inactive and DT40 TDP1 CPT inactive.
`COc1ccc(OCC(O)CN2C(=O)c3ccccc3C2=O)cc1` (stereo unspecified) gave HT1080 IDH1KD tx inactive, HT1080-NT tox inconclusive, IL1B secr inh inactive, TDP1 cell noCPT inactive and DT40 TDP1 CPT inactive.
Screening Cc1onc(-c2ccccc2)c1C(=O)Nc1ncc([N+](=O)[O-])s1 returned HT1080 IDH1KD tx inconclusive, HT1080-NT tox inconclusive, IL1B secr inh -67, TDP1 cell noCPT 21µM and DT40 TDP1 CPT 23µM.
CN(C)CCOC(=O)NCC12CC3CC(CC(C3)C1)C2 was read as HT1080 IDH1KD tx inactive, HT1080-NT tox inactive, IL1B secr inh inactive, TDP1 cell noCPT inactive and DT40 TDP1 CPT inactive.
Screening Cc1c(C(=O)N2CCCC2)oc2c1-c1nn(CC(=O)NCCCN3CCCCC3)cc1CC2 returned HT1080 IDH1KD tx inactive, HT1080-NT tox inactive, IL1B secr inh inactive, TDP1 cell noCPT inactive and DT40 TDP1 CPT inactive.
CN1CCC(C2(O)c3ccccc3CSc3sccc32)CC1 (stereo unspecified) was read as HT1080 IDH1KD tx inactive, HT1080-NT tox inactive, IL1B secr inh inactive, TDP1 cell noCPT inactive and DT40 TDP1 CPT inactive.
Screening O=C(CC1C(=O)NCCN1Cc1cccc(C(F)(F)F)c1)NC1CCCCCC1 (stereo unspecified) returned HT1080 IDH1KD tx inactive, HT1080-NT tox inactive, IL1B secr inh inactive, TDP1 cell noCPT inconclusive and DT40 TDP1 CPT inactive.
C[C@H]1CN([C@@H](C)CO)C(=O)CCCn2cc(nn2)CO[C@@H]1CN(C)C(=O)Nc1ccc(N2CCN(C)CC2)cc1 was read as HT1080 IDH1KD tx inactive, HT1080-NT tox inactive, IL1B secr inh inactive, TDP1 cell noCPT inactive and DT40 TDP1 CPT inactive.
For Cc1scc(C(=O)NNC(=S)NCC2CCCO2)c1-c1ccccc1 (stereo unspecified) the results were HT1080 IDH1KD tx inactive, HT1080-NT tox inactive, IL1B secr inh inactive, TDP1 cell noCPT inconclusive and DT40 TDP1 CPT inactive.
O=C(N/N=C/c1ccc(-c2ccccc2Cl)o1)c1ccccc1 was read as HT1080 IDH1KD tx inconclusive, HT1080-NT tox inactive, IL1B secr inh inactive, TDP1 cell noCPT 18.4µM and DT40 TDP1 CPT 14.6µM.
Screening CCc1ccc(/C=C2/Sc3ccccc3N(CC(=O)NCCCN3CCOCC3)C2=O)cc1 returned HT1080 IDH1KD tx inactive, HT1080-NT tox inactive, IL1B secr inh -65.2, TDP1 cell noCPT 20.6µM and DT40 TDP1 CPT inconclusive.
Screening CCCOc1ccc(NC(=O)c2cc3cc(C)ccc3[nH]2)cc1 returned HT1080 IDH1KD tx inactive, HT1080-NT tox inactive, IL1B secr inh inactive, TDP1 cell noCPT inactive and DT40 TDP1 CPT inactive.
For O=C1NC2(Nc3ccccc31)C(=O)Nc1ccccc12 (stereo unspecified) the results were HT1080 IDH1KD tx inactive, HT1080-NT tox inactive, IL1B secr inh inactive, TDP1 cell noCPT inconclusive and DT40 TDP1 CPT inactive.
